In the supplement of paper PMC10849652:
About 8,800 targets were measured; listed, in parts, are those with a hit and a random draw of the rest. About 0.5% of all pairs of compound and target were hits.

Columns and labels:
Experiment in all cases: log2 fold change, soluble protein after heating vs DMSO (PISA); higher = thermal stabilisation; K562 lysate, 10 uM; active = over 0.2 and 3.5 SD of the protein, either way, in both replicates (recomputed)
[1] = compound: CCCS(=O)(=O)Nc1ccc(F)c(C(=O)c2c[nH]c3ncc(-c4ccc(Cl)cc4)cc23)c1F [vemurafenib]
In short: (§1)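 A 30 min treatment with 10 μM compound was applied to crude K562 extract at 1 mg/mL protein in PBS pH 7.4 with 1 mM MgCl2. Heating for 3 min spanned 48°C-58°C, after which aliquots were pooled, adjusted to 0.5% NP-40 at 4°C and spun at 21,000xg for 90 min. TMTpro 16plex LC-MS/MS of the supernatant, with channel sums equalised, gave values recorded as log-two fold change in thermal stability against solvent controls, from duplicates.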

[2] = compound: CC[C@@H]1C(=O)N(C)c2cnc(Nc3ccc(C(=O)NC4CCN(C)CC4)cc3OC)nc2N1C1CCCC1
In short: as §1

[3] = compound: CCn1cc(-c2ccnc3[nH]c(-c4cccc(CN(C)C)c4)cc23)c(-c2ccc(NC(=O)N(C)C)cc2)n1
In short: as §1

[4] = compound: CN1CCC(CNc2ccc3ncc(-c4cccc(OC(F)(F)F)c4)n3n2)CC1
In short: as §1

[5] = compound: CN1CCN(CCOc2cc(OC3CCOCC3)c3c(Nc4c(Cl)ccc5c4OCO5)ncnc3c2)CC1 [saracatinib]
In short: as §1

[6] = compound: CN1CCN(c2nc(C3=C(c4c[nH]c5ccccc45)C(=O)NC3=O)c3ccccc3n2)CC1 [sotrastaurin]
In short: as §1

[7] = compound: CN1CC[C@H](c2c(O)cc(O)c3c(=O)cc(-c4ccccc4Cl)oc23)[C@H](O)C1 [alvocidib]
In short: as §1

[8] = compound: CNC(=O)C1=CC=CC=C1NC2=NC(=NC=C2Cl)NC3=C(C=C(C=C3)N4CCOCC4)OC
In short: as §1

[9] = compound: CNC(=O)c1ccc(Nc2ncc(C(F)(F)F)c(NCc3nccnc3N(C)S(C)(=O)=O)n2)cc1 [defactinib]
In short: as §1

[10] = compound: CNc1nc(-c2ccc3c(N)n[nH]c3c2)cc(N2C[C@@H](C(=O)NC3CCCCC3)CC[C@H]2C)n1
In short: as §1

[11] = compound: COC(=O)N[C@@H](C)CNc1nccc(-c2cn(C(C)C)nc2-c2cc(Cl)cc(NS(C)(=O)=O)c2F)n1 [encorafenib]
In short: as §1

[12] = compound: COC(=O)[C@H](CCSC)NC(=O)C1=C(C=C(C=C1)NC[C@H](CS)N)C2=CC=CC=C2
In short: as §1

[13] = compound: COc1cc(Nc2ncc3c(n2)-c2ccc(Cl)cc2C(c2c(F)cccc2OC)=NC3)ccc1C(=O)O [alisertib]
In short: as §1

[14] = compound: COc1cc2ncnc(Nc3ccc(F)c(Cl)c3)c2cc1OCCCN1CCOCC1 [gefitinib]
In short: as §1

[15] = compound: CCCS(=O)(=O)Nc1ccc(F)c(C(=O)c2c[nH]c3ncc(Cl)cc23)c1F
In short: as §1

[16] = compound: CC[C@@H]1C(=O)N(C)c2cnc(Nc3ccc(C(=O)N[C@H]4CC[C@H](N5CCN(CC6CC6)CC5)CC4)cc3OC)nc2N1C(C)C [volasertib]
In short: as §1

[17] = compound: CCn1c(C(=O)N(C2CC2)C2CC2)cc2c3c(ncn3C)c(Nc3cc(C)n(C)n3)nc21
In short: as §1

[18] = compound: CN1CCc2c(c3ccccc3n2Cc2ccc(C(=O)NO)cc2)C1 [Tubastatin A]
In short: as §1

[19] = compound: COc1cc2nc(-c3cc(F)ccc3O)nc(N[C@@H]3CNC[C@H]3C(C)(C)O)c2cc1OC
In short: as §1

[20] = compound: CCN(CCCOc1ccc2c(Nc3cc(CC(=O)Nc4cccc(F)c4)[nH]n3)ncnc2c1)CCOP(=O)(O)O [barasertib]
In short: as §1

Measured: log2 fold change

PDE4DIP (UniProt E9PS60)
inactive: [1] -0.014 | [2] 0.017 | [4] 0.153 | [5] 0.067 | [6] 0.137 | [7] -0.111 | [8] -0.02 | [9] 0.056 | [10] -0.089 | [11] -0.059 | [12] -0.039 | [13] 0.013 | [14] 0.005
active: [3] -0.942

PICALM (UniProt H0YCY1)
inactive: [8] -0.018

POLR2F (UniProt U3KPV3)
inactive: [2] 0.13 | [5] -0.051 | [10] -0.059 | [11] 0.177 | [12] -0.182

PHKG1 isoform 2 (UniProt Q16816)
inactive: [1] -0.197 | [15] -0.037 | [2] -0.062 | [16] 0.033 | [17] 0.054 | [4] 0.64 | [5] 0.177 | [6] -0.269 | [7] -0.057 | [18] 0.053 | [9] 0.196 | [10] -0.118 | [11] 0.123 | [12] -0.078 | [13] -0.185 | [19] 0.763 | [14] 0.202
active: [3] -0.867 | [8] 0.929

PFN3 (UniProt P60673)
Sequence of UniProt P60673 (P60673 whole entry, looked up): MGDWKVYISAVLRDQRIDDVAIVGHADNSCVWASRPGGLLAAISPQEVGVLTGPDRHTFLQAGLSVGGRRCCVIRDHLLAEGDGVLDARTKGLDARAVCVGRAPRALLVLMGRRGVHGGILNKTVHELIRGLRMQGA
inactive: [1] 0.059 | [15] 0 | [2] 0.112 | [16] 0.056 | [4] 0.109 | [6] 0.042 | [7] -0.182 | [9] -0.109 | [11] 0.125 | [12] -0.28 | [13] -0.047 | [19] 0.154 | [14] 0.075
active: [3] -0.706

PPME1 (UniProt Q9Y570)
Sequence of UniProt Q9Y570 (Q9Y570 whole entry, looked up): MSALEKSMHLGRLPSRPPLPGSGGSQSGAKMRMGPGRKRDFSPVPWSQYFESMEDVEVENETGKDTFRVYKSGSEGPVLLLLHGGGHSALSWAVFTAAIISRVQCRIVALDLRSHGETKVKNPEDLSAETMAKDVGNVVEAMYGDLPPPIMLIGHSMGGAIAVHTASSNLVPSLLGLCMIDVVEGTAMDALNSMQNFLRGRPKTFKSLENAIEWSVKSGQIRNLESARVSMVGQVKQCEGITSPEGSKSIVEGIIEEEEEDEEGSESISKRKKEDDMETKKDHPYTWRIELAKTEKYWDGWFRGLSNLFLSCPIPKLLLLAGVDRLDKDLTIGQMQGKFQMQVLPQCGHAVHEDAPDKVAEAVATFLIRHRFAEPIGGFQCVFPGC
inactive: [15] -0.042 | [20] 0.026 | [2] 0.104 | [16] -0.012 | [5] -0.043 | [8] 0.125 | [10] -0.065 | [11] -0.029 | [12] -0.059 | [19] 0.014

PPP1R11 (UniProt O60927)
Sequence of UniProt O60927 (O60927 whole entry, looked up): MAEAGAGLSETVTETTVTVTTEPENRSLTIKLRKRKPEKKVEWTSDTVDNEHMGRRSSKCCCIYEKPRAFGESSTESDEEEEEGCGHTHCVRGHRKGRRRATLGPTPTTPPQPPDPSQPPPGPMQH
inactive: [15] 0.069 | [20] -0.04 | [2] 0.153 | [16] 0.046 | [17] -0.101 | [3] 0.16 | [4] -0.067 | [5] -0.05 | [6] 0.001 | [7] 0.048 | [18] 0.077 | [8] 0.011 | [10] -0.001 | [11] 0.051 | [12] -0.027 | [13] -0.081 | [19] -0.041 | [14] -0.09

POM121C (UniProt A8CG34)
Sequence of UniProt A8CG34 (A8CG34 whole entry, looked up): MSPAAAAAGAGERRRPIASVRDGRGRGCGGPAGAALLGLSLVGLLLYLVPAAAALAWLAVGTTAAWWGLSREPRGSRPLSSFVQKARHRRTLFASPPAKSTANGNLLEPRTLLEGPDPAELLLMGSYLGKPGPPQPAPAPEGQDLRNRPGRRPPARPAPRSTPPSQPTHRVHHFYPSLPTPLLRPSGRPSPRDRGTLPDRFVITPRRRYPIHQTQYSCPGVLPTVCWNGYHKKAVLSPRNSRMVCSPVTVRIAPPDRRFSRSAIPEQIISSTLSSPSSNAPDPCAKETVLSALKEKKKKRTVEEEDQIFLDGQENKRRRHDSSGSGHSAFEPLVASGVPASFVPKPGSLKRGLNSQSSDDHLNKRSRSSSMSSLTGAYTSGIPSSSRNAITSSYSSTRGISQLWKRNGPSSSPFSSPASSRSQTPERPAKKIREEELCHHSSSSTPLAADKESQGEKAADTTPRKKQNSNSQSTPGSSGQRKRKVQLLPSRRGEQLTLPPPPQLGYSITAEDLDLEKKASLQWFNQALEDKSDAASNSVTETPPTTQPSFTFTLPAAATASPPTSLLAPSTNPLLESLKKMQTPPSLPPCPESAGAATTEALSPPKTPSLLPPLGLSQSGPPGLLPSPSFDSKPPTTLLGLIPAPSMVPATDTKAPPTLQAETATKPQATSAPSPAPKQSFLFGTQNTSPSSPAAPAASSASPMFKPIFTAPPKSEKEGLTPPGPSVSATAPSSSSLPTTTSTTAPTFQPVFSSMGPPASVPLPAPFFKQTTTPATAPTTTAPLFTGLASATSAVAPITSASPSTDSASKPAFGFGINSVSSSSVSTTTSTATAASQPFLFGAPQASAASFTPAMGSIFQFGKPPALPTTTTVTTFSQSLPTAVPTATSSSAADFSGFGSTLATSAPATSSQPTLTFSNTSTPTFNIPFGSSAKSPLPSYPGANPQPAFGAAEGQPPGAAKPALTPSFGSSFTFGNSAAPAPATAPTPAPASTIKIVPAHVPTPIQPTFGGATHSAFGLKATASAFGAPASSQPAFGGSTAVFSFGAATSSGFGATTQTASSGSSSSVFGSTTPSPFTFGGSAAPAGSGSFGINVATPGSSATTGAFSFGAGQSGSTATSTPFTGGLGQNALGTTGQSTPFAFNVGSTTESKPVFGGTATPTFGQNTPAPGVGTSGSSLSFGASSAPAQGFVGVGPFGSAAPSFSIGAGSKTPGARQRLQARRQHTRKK
inactive: [15] -0.037 | [20] 0.201 | [16] -0.101 | [17] 0.045 | [3] 0.146 | [4] 0.158 | [7] -0.089 | [18] 0.124 | [8] 0.069 | [19] -0.076

PYGO2 (UniProt Q9BRQ0)
inactive: [20] 0.036 | [2] -0.106 | [17] 0 | [3] -0.044 | [4] 0.042 | [5] 0.07 | [6] -0.022 | [7] 0.01 | [18] -0.019 | [8] 0.032 | [10] 0.131 | [11] -0.031 | [12] -0.121 | [13] -0.011 | [14] -0.026

NA (UniProt Q4G0T1)
Sequence of UniProt Q4G0T1 (Q4G0T1 whole entry, looked up): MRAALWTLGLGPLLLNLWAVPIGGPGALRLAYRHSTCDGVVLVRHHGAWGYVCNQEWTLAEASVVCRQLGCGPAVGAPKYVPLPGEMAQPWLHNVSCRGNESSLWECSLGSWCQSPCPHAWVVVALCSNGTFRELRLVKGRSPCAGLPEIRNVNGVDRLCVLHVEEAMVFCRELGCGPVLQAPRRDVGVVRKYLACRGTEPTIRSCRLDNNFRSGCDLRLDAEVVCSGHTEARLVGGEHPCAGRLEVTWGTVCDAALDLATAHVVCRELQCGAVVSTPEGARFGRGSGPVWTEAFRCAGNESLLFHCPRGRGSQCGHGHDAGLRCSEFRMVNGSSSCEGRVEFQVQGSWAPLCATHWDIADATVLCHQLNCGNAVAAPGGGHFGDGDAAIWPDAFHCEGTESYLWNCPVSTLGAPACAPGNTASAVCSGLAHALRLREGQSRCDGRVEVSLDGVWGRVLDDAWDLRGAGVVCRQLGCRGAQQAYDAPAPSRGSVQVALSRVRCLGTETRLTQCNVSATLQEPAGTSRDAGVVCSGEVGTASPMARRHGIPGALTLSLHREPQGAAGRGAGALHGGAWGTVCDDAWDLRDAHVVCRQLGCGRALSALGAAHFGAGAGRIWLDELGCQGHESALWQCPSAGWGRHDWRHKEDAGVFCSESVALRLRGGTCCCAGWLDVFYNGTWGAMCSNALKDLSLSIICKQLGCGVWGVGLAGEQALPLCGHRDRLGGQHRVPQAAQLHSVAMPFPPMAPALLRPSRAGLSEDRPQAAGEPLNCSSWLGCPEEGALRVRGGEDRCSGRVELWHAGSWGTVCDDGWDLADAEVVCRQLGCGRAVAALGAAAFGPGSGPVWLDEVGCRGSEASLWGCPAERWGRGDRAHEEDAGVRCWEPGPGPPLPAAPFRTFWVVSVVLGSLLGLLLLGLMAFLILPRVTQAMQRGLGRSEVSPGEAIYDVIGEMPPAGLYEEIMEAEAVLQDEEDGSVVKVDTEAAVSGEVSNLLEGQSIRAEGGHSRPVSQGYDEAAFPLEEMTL
inactive: [17] 0.032 | [3] 0.022 | [4] 0.026 | [5] -0.033 | [6] 0.129 | [7] -0.132 | [18] -0.272 | [8] -0.115 | [10] -0.062

PRADC1 (UniProt Q9BSG0)
Sequence of UniProt Q9BSG0 (Q9BSG0 whole entry, looked up): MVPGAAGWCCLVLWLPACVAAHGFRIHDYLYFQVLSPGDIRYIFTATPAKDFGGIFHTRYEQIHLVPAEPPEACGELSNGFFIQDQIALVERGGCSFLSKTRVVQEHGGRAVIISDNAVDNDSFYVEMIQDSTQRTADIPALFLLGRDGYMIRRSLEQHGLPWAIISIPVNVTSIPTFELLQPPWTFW
inactive: [15] 0.011 | [16] 0.074 | [17] -0.05 | [3] 0.057 | [4] 0.101 | [5] 0.054 | [6] -0.015 | [7] -0.141 | [18] 0.04 | [8] -0.126 | [10] 0.059 | [13] 0.109 | [19] 0.212 | [14] -0.071
active: [20] -0.509

PFN1 (UniProt I3L3D5)
active: [3] 0.924
inactive: [15] -0.142 | [20] 0.241 | [2] -0.01 | [16] -0.107 | [17] -0.067 | [4] -0.135 | [7] 0.045 | [18] -0.01 | [11] 0.157 | [12] 0.058 | [13] 0.028 | [19] -0.195 | [14] 0.062

PIK3CD (UniProt O00329)
inactive: [1] -0.094 | [15] 0.005 | [20] -0.046 | [16] -0.015 | [17] 0.072 | [3] -0.109 | [4] 0.398 | [5] -0.04 | [6] 0.023 | [7] -0.105 | [18] 0.012 | [8] 0.021 | [9] 0.052 | [10] -0.047 | [13] -0.027 | [19] 0.027

PIP5K1A (UniProt Q99755)
active: [4] -0.514
inactive: [15] 0.029 | [20] 0.108 | [16] 0.07 | [17] -0.041 | [3] 0.027 | [5] 0.107 | [6] -0.018 | [7] 0.077 | [18] -0.043 | [8] 0.027 | [10] -0.074 | [13] -0.121 | [19] -0.023 | [14] -0.024

PEX2 (UniProt P28328)
Sequence of UniProt P28328 (P28328 whole entry, looked up): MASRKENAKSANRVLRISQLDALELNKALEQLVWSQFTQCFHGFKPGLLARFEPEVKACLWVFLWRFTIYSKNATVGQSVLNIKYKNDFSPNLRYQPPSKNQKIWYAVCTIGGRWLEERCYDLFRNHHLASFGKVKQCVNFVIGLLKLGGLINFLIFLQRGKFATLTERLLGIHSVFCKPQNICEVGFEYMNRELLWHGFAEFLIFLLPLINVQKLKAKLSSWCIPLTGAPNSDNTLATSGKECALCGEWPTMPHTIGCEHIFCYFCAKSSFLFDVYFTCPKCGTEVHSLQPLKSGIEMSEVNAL
inactive: [1] 0.079 | [15] -0.047 | [20] 0.174 | [16] 0.024 | [17] 0.052 | [3] 0.011 | [4] 0.024 | [5] -0.086 | [6] 0.036 | [7] -0.041 | [18] -0.104 | [8] 0.172 | [9] 0.181 | [10] 0.118 | [13] 0.115 | [19] 0.116 | [14] -0.372

PTK2 isoform 2 (UniProt Q05397)
inactive: [15] -0.101 | [20] 0.05 | [2] -0.076 | [16] -0.387 | [5] -0.063 | [8] 0.003 | [10] 0.018 | [11] -0.058 | [12] -0.129 | [19] 0.053

PHOSPHO2 (UniProt C9JD35)
inactive: [2] -0.432 | [6] -0.027 | [11] 0.018 | [12] -0.36

PIM1 isoform 2 (UniProt P11309)
Sequence of UniProt P11309 (P11309 whole entry, looked up): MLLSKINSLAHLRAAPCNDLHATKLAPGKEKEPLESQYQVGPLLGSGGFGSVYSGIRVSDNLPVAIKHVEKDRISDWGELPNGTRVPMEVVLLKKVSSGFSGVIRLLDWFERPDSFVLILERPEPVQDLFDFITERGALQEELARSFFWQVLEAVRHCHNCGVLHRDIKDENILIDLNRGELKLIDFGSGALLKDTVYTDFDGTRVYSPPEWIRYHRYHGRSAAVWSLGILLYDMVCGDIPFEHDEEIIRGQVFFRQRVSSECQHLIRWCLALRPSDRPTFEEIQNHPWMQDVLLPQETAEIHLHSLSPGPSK
inactive: [1] -0.061 | [20] 0.139 | [2] 0.002 | [17] 0.073 | [3] -0.068 | [5] 0 | [7] 0.217 | [18] -0.204 | [8] 0.052 | [9] 0.035 | [10] -0.152 | [11] -0.007 | [12] 0.038 | [13] -0.017 | [14] 0.003
active: [4] 1.46 | [6] 0.593

PHGDH, A0A286YFE1
inactive: [15] 0.158 | [20] 0.364 | [16] 0.083 | [5] -0.318 | [10] -0.19 | [19] -0.114

PIK3CG (UniProt P48736)
Sequence of UniProt P48736 (P48736 whole entry, looked up): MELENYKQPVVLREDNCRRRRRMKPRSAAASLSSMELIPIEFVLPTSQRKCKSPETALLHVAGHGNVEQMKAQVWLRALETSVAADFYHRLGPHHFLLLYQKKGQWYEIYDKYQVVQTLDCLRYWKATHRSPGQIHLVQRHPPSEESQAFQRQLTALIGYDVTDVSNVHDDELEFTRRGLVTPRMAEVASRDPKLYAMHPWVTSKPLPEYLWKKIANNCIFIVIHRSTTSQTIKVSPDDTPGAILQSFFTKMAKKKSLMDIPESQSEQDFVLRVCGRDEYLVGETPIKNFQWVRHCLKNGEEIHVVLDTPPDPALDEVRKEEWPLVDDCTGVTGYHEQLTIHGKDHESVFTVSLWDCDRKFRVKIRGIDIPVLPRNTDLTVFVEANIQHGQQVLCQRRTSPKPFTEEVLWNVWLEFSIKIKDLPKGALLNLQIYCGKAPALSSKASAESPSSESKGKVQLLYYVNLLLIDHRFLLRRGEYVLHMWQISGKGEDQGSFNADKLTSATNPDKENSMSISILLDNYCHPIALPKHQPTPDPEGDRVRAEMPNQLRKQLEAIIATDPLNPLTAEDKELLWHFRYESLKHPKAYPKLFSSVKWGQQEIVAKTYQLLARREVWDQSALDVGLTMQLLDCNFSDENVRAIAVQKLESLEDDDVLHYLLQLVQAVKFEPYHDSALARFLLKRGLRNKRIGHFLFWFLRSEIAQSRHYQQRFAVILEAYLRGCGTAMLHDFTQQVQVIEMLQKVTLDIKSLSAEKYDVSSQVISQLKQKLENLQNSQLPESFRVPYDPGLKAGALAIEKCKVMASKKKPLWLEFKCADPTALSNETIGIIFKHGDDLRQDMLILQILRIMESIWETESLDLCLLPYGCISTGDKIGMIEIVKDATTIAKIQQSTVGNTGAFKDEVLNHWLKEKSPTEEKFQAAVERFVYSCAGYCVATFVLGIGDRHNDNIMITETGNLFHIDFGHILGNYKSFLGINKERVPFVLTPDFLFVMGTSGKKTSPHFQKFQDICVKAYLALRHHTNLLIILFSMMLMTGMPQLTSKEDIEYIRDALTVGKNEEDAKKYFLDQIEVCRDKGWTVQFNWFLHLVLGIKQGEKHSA
inactive: [1] 0.028 | [20] 0.046 | [2] 0.004 | [17] 0.006 | [5] 0.028 | [6] 0.051 | [7] -0.033 | [18] -0.044 | [8] 0.04 | [9] 0.009 | [10] -0.015 | [11] 0.046 | [12] 0.041 | [13] 0.001
active: [3] -0.276 | [4] 0.289

PIAS2 (UniProt O75928)
inactive: [1] -0.263 | [2] -0.026 | [17] 0.003 | [5] 0.044 | [6] -0.033 | [18] -0.092 | [8] 0.006 | [9] -0.348 | [10] -0.002 | [11] 0.006 | [12] -0.041 | [13] -0.021 | [14] -0.091

PCLAF (UniProt Q15004)
Sequence of UniProt Q15004 (Q15004 whole entry, looked up): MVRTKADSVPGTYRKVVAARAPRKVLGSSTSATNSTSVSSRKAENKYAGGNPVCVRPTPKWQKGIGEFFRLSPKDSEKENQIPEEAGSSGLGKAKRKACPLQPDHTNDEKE
inactive: [1] -0.016 | [20] -0.068 | [2] 0.057 | [17] -0.033 | [3] -0.067 | [4] 0.121 | [5] -0.013 | [6] 0.011 | [7] -0.005 | [18] 0.041 | [8] 0.017 | [9] 0.014 | [10] 0.056 | [11] 0.005 | [12] -0.077 | [13] -0.097 | [14] 0.001
